From PubChem BioAssay (NCI)
Compounds without any hit were thinned out: in the full panel of roughly 83,000, 20% have a hit.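 Assay: single dose, 48 h. Readout: percent growth (0 = no net growth; negative = cell death). Active: <10.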 Active and inactive are the calls of the source.

Legend:
Experiment in all cases: NCI-60 one-dose screen, 48 h (100 = growth as untreated, 0 = no growth, -100 = all killed)
Conditions in all cases: 10 µM unless noted
RPMI-8226 leukemia = system: RPMI-8226 leukemia
OVCAR-8 ovarian = system: OVCAR-8 ovarian
OVCAR-5 ovarian = system: OVCAR-5 ovarian
OVCAR-4 ovarian = system: OVCAR-4 ovarian
SK-OV-3 ovarian = system: SK-OV-3 ovarian
IGROV1 ovarian = system: IGROV1 ovarian
OVCAR-3 ovarian = system: OVCAR-3 ovarian
HS 578T breast = system: HS 578T breast
NCI/ADR-RES ovarian = system: NCI/ADR-RES ovarian
T-47D breast = system: T-47D breast

Measured: growth

CCOc1ccccc1C(=O)OCC(=O)Nc1cccc(S(=O)(=O)N(C)C)c1
inactive: RPMI-8226 leukemia 85.8% | OVCAR-8 ovarian 92.9% | OVCAR-5 ovarian 94.9% | OVCAR-4 ovarian 95.2% | SK-OV-3 ovarian 129% | IGROV1 ovarian 98.5% | OVCAR-3 ovarian 126% | HS 578T breast 95.3% | NCI/ADR-RES ovarian 96.8% | T-47D breast 66.5%

CN=C(NC)N/N=C(C)\C=N\NC(=NC)NC
inactive: RPMI-8226 leukemia 127% | OVCAR-8 ovarian 102% | OVCAR-5 ovarian 116% | OVCAR-4 ovarian 112% | SK-OV-3 ovarian 101% | IGROV1 ovarian 112% | OVCAR-3 ovarian 107% | HS 578T breast 102% | NCI/ADR-RES ovarian 107% | T-47D breast 109%

CC(=O)Oc1ccc(C2OC(c3ccc4ccccc4c3OC(C)=O)=NN2C(C)=O)c(OC(C)=O)c1 (stereo unspecified)
inactive: RPMI-8226 leukemia 21.2% | OVCAR-5 ovarian 63.2% | OVCAR-4 ovarian 32.2% | SK-OV-3 ovarian 27.6% | IGROV1 ovarian 20.3% | OVCAR-3 ovarian 18.7% | HS 578T breast 59.7% | NCI/ADR-RES ovarian 11.1% | T-47D breast 25%
active: OVCAR-8 ovarian 8.13%

O=C1/C(=C/c2ccc([N+](=O)[O-])o2)Oc2ccc(Cl)cc21
active: RPMI-8226 leukemia -11.3% | OVCAR-8 ovarian -14.9% | OVCAR-4 ovarian -48% | IGROV1 ovarian -53.6% | OVCAR-3 ovarian -74.5% | T-47D breast -28.9%
inactive: OVCAR-5 ovarian 46.1% | SK-OV-3 ovarian 85.6% | HS 578T breast 68.7% | NCI/ADR-RES ovarian 56.1%

CN(C)c1ccc2[nH]c3c(C(N)=O)cc(=O)c(=O)c=3oc2c1
active: RPMI-8226 leukemia 5% | OVCAR-3 ovarian -9.97%
inactive: OVCAR-8 ovarian 25.4% | OVCAR-5 ovarian 89% | OVCAR-4 ovarian 49.1% | SK-OV-3 ovarian 82% | IGROV1 ovarian 32.5% | HS 578T breast 20.4% | NCI/ADR-RES ovarian 58.1% | T-47D breast 18.1%

COc1cc2c(cc1OC)C1CCN3C(=O)CCC3N1CC2 (stereo unspecified)
inactive: RPMI-8226 leukemia 102% | OVCAR-8 ovarian 113% | OVCAR-5 ovarian 109% | OVCAR-4 ovarian 116% | SK-OV-3 ovarian 112% | IGROV1 ovarian 125% | OVCAR-3 ovarian 113% | HS 578T breast 97.9% | NCI/ADR-RES ovarian 99.6% | T-47D breast 105%

CC[C@@H]1OC(=O)[C@H](C)[C@@H](O[C@H]2C[C@@](C)(OC)[C@@H](O)[C@H](C)O2)[C@H](C)[C@@H](O[C@@H]2O[C@H](C)C[C@H](N(C)C)[C@H]2O)[C@](C)(O)C[C@@H](C)[C@@H]2N[C@@H](COCCOC)O[C@H]([C@H]2C)[C@]1(C)O
inactive: RPMI-8226 leukemia 88.8% | OVCAR-8 ovarian 102% | OVCAR-5 ovarian 105% | OVCAR-4 ovarian 106% | SK-OV-3 ovarian 109% | IGROV1 ovarian 108% | OVCAR-3 ovarian 124% | HS 578T breast 115% | NCI/ADR-RES ovarian 101% | T-47D breast 105%

C[C@]12CC[C@@H]3c4ccc(O)c([N+](=O)[O-])c4CC[C@H]3[C@@H]1CC[C@@H]2NS(=O)(=O)c1cccc(Br)c1
inactive: RPMI-8226 leukemia 10.7% | OVCAR-8 ovarian 40% | OVCAR-5 ovarian 88.2% | OVCAR-4 ovarian 40.4% | SK-OV-3 ovarian 80.3% | IGROV1 ovarian 34.8% | OVCAR-3 ovarian 28.5% | HS 578T breast 62.5% | NCI/ADR-RES ovarian 26.8% | T-47D breast 24.6%

C=C1CC[C@@H]2[C@](C)(COC(C)=O)[C@H](OC(C)=O)CC[C@@]2(C)[C@@H]1CC(Nc1ccc(S(=O)(=O)Nc2cc(C)on2)cc1)C1=CCOC1=O (stereo partly specified)
inactive: OVCAR-8 ovarian 16.1% | OVCAR-5 ovarian 52.2% | OVCAR-4 ovarian 68.2% | SK-OV-3 ovarian 109% | IGROV1 ovarian 62.6% | HS 578T breast 89.5% | NCI/ADR-RES ovarian 31.6% | T-47D breast 63.6%
active: RPMI-8226 leukemia -15.2% | OVCAR-3 ovarian 7.95%

O=C(Nc1nc2ccccc2s1)c1cc(-c2ccc(F)cc2)n2nc(-c3ccccc3)cc2n1
inactive: RPMI-8226 leukemia 50.9% | OVCAR-8 ovarian 56.1% | OVCAR-5 ovarian 64.7% | SK-OV-3 ovarian 35% | IGROV1 ovarian 78% | OVCAR-3 ovarian 20.3% | HS 578T breast 59.7% | NCI/ADR-RES ovarian 61.8% | T-47D breast 45.4%
active: OVCAR-4 ovarian -24.7%

NC(=O)N/N=C/c1ccc(Br)o1
inactive: RPMI-8226 leukemia 109% | OVCAR-8 ovarian 107% | OVCAR-5 ovarian 98.7% | OVCAR-4 ovarian 111% | SK-OV-3 ovarian 101% | IGROV1 ovarian 97.8% | OVCAR-3 ovarian 113% | HS 578T breast 109% | NCI/ADR-RES ovarian 105% | T-47D breast 91.4%

O=C(Nc1cccc(C(F)(F)F)c1)Nc1ccc(OCc2nnc(-c3ccc(Cl)cc3)o2)c(F)c1
inactive: RPMI-8226 leukemia 41.3% | OVCAR-8 ovarian 58.2% | OVCAR-5 ovarian 75.9% | OVCAR-4 ovarian 75% | SK-OV-3 ovarian 79.5% | IGROV1 ovarian 90% | OVCAR-3 ovarian 85.8% | HS 578T breast 91.7% | NCI/ADR-RES ovarian 73.1% | T-47D breast 61.6%

CN(C)c1ccc(/C=C(\C#N)c2nc3ccccc3c(=O)[nH]2)cc1
inactive: RPMI-8226 leukemia 140% | OVCAR-8 ovarian 97.1% | OVCAR-5 ovarian 86.8% | OVCAR-4 ovarian 29.9% | SK-OV-3 ovarian 114% | OVCAR-3 ovarian 114% | HS 578T breast 71.4% | NCI/ADR-RES ovarian 76.9% | T-47D breast 92.1%
active: IGROV1 ovarian -10.8%

CCOc1cccc(C2CC(=O)Nc3cc4c(cc32)OCO4)c1 (stereo unspecified)
inactive: RPMI-8226 leukemia 71.1% | OVCAR-8 ovarian 89% | OVCAR-5 ovarian 109% | OVCAR-4 ovarian 89.9% | SK-OV-3 ovarian 86.6% | IGROV1 ovarian 83.4% | OVCAR-3 ovarian 82.4% | HS 578T breast 91.6% | NCI/ADR-RES ovarian 82.3% | T-47D breast 66.9%

CCn1c2c(c3ccccc31)SC1c3cccn3CCN1C2=S (stereo unspecified)
inactive: RPMI-8226 leukemia 76.7% | OVCAR-8 ovarian 94.4% | OVCAR-5 ovarian 104% | OVCAR-4 ovarian 54.5% | SK-OV-3 ovarian 99.9% | IGROV1 ovarian 80% | OVCAR-3 ovarian 100% | HS 578T breast 81.2% | NCI/ADR-RES ovarian 102% | T-47D breast 41.9%

Cc1ccc(NC(=O)Nc2ccc(-c3cccnc3)cc2N2CCC(CO)CC2)cc1
inactive: RPMI-8226 leukemia 19.4% | OVCAR-8 ovarian 44.2% | OVCAR-5 ovarian 43.6% | OVCAR-4 ovarian 45% | SK-OV-3 ovarian 28.4% | IGROV1 ovarian 63.1% | HS 578T breast 10.6% | T-47D breast 42.7%
active: OVCAR-3 ovarian 4.71%

Cc1cc(NC(=O)c2ccc(N)cc2)ccc1N=Nc1ccc2c(O)c(N=Nc3ccc(Cl)c(S(=O)(=O)O)c3)c(S(=O)(=O)O)cc2c1
inactive: RPMI-8226 leukemia 65.6% | OVCAR-8 ovarian 70.2% | OVCAR-5 ovarian 92.2% | OVCAR-4 ovarian 106% | SK-OV-3 ovarian 88.6% | IGROV1 ovarian 73% | OVCAR-3 ovarian 85.9% | HS 578T breast 103% | NCI/ADR-RES ovarian 76.1% | T-47D breast 70.9%

Clc1ccc2nc(Cl)c3ccccc3c2c1
inactive: RPMI-8226 leukemia 70.9% | OVCAR-8 ovarian 50.8% | OVCAR-5 ovarian 78% | IGROV1 ovarian 48.6% | OVCAR-3 ovarian 35.3% | HS 578T breast 56.8%
active: OVCAR-4 ovarian -42.6% | SK-OV-3 ovarian 0.43% | T-47D breast -13.9%

CCCCC1Nc2nc(SC)n(C)c(=O)c2CN(Cc2ccccc2)C1=O (stereo unspecified)
inactive: RPMI-8226 leukemia 67.5% | OVCAR-8 ovarian 99.9% | OVCAR-5 ovarian 100% | OVCAR-4 ovarian 103% | SK-OV-3 ovarian 93.8% | IGROV1 ovarian 106% | OVCAR-3 ovarian 113% | HS 578T breast 165% | T-47D breast 93.2%

O=C(CCc1nnc(Cn2ccnc2)o1)c1nc2ccccc2[nH]1
inactive: RPMI-8226 leukemia 117% | OVCAR-8 ovarian 105% | OVCAR-5 ovarian 103% | OVCAR-4 ovarian 107% | SK-OV-3 ovarian 108% | IGROV1 ovarian 106% | OVCAR-3 ovarian 118% | HS 578T breast 112% | T-47D breast 102%

C[N+]1(CCC[N+]2(C)C[C@@H]3[C@H](C2)[C@@H]2C=C[C@H]3C2)CCOCC1 (stereo partly specified)
inactive: RPMI-8226 leukemia 106% | OVCAR-8 ovarian 104% | OVCAR-5 ovarian 88.9% | OVCAR-4 ovarian 112% | SK-OV-3 ovarian 99.3% | IGROV1 ovarian 103% | OVCAR-3 ovarian 116% | HS 578T breast 111% | T-47D breast 109%

Clc1ncn[nH]1
inactive: RPMI-8226 leukemia 102% | OVCAR-8 ovarian 92% | OVCAR-5 ovarian 107% | OVCAR-4 ovarian 100% | SK-OV-3 ovarian 96.3% | IGROV1 ovarian 105% | OVCAR-3 ovarian 105% | HS 578T breast 106% | T-47D breast 99.5%

COc1cccc2c1O/C(=C\c1c([N+](=O)[O-])ncn1C)C2=O
active: RPMI-8226 leukemia -17%
inactive: OVCAR-8 ovarian 94.4% | OVCAR-5 ovarian 108% | OVCAR-4 ovarian 106% | SK-OV-3 ovarian 93.4% | IGROV1 ovarian 97.4% | OVCAR-3 ovarian 106% | HS 578T breast 111% | NCI/ADR-RES ovarian 98.1% | T-47D breast 106%

Cn1cc(-c2csc(-c3c[nH]c4ncccc34)n2)c2cc(Br)cnc21
inactive: RPMI-8226 leukemia 61.8% | OVCAR-8 ovarian 22.4% | OVCAR-5 ovarian 82.3% | IGROV1 ovarian 27.3% | OVCAR-3 ovarian 20.6% | NCI/ADR-RES ovarian 29.2% | T-47D breast 20.7%
active: OVCAR-4 ovarian -34.6% | SK-OV-3 ovarian 0.893%

CCCCn1c(Cc2ccc(Cl)cc2)nc2cc(OC)c(OC)cc2c1=O
inactive: RPMI-8226 leukemia 23.4% | OVCAR-8 ovarian 70.1% | OVCAR-5 ovarian 93.5% | OVCAR-4 ovarian 71.1% | SK-OV-3 ovarian 187% | IGROV1 ovarian 69.9% | OVCAR-3 ovarian 80.9% | HS 578T breast 114% | T-47D breast 101%

Fc1ccc(-c2nc(Nc3ccc(-c4nc5ccccc5[nH]4)cc3)nc(N3CCOCC3)n2)cc1
active: RPMI-8226 leukemia -73.4% | OVCAR-8 ovarian -73.8% | OVCAR-5 ovarian -74.7% | OVCAR-4 ovarian -73.9% | SK-OV-3 ovarian -89.9% | IGROV1 ovarian -71.2% | OVCAR-3 ovarian -95.6% | HS 578T breast -40.3% | NCI/ADR-RES ovarian -87.5% | T-47D breast -64.8%

COc1cc(C2CC(=O)Nc3c2cc(Br)c2ccccc32)cc(Br)c1OC (stereo unspecified)
active: OVCAR-4 ovarian -64.2% | SK-OV-3 ovarian -15.1% | OVCAR-3 ovarian -13% | T-47D breast 4.99%
inactive: RPMI-8226 leukemia 43.3% | OVCAR-8 ovarian 31.7% | OVCAR-5 ovarian 76.2% | IGROV1 ovarian 26.7% | HS 578T breast 39.6%

COc1cc(/C=C/C(=O)Nc2cccnc2Nc2cc(OC)c(OC)c(OC)c2)cc(OC)c1OC
inactive: RPMI-8226 leukemia 66.9% | OVCAR-8 ovarian 84.1% | OVCAR-5 ovarian 99.3% | OVCAR-4 ovarian 92.7% | SK-OV-3 ovarian 112% | IGROV1 ovarian 112% | OVCAR-3 ovarian 114% | HS 578T breast 96.6% | NCI/ADR-RES ovarian 83.5% | T-47D breast 100%
